Here are results for 5 compounds from PubChem BioAssay (NCATS).

Experiment [1] is described as follows: Cell Viability - SK-N-SH (AID 435; calls by dose curve;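 further: potency means the concentration at half of the fitted maximal effect; compound exposure lasted 40 h at 37 °C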). The conditions noted are these: SK-N-SH neuroblastoma cell viability qHTS. Put shortly: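 SK-N-SH human neuroblastoma cells (1500/well) were exposed to compounds in complete medium for 40 h at 37 °C, and intracellular ATP was then measured by CellTiter-Glo luminescence. AC50 was taken from Hill fits, normalized to DMSO and 100 uM tamoxifen.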
(In qHTS, concentration-response curves come from the screen itself.)

Experiment [2] can be described thus: Cell Viability - Renal Proximal Tubule (AID 545). Further: nearly all actives have a fitted effect of over 40% in size. The note with it: renal proximal tubule cells viability; series mostly up to 91.7 µM. Put shortly: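 Primary rat renal proximal tubule cells (1000/well) were treated with compounds for 40 hr at 37 °C in complete medium. Intracellular ATP was measured by CellTiter-Glo luminescence, and AC50 values came from Hill-equation fits of concentration-response data.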

Experiment [3] is described as follows: Cellular Toxicity (caspase-3) SHSY5Y (AID 657). The note with it: SH-SY5Y caspase-3 activation, DMSO zero, 10 µM staurosporine = 100%; series mostly up to 91.7 µM. Put shortly: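 SH-SY5Y human neuroblastoma cells (1500/well) were treated with compounds for 16 h at 37 °C, then Caspase-Glo 3/7 luminescence was read after 1 h at room temperature. Data normalized to DMSO and 10 uM staurosporine; AC50 from Hill fits.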

The nature of experiment [4]: Cellular Toxicity (caspase-3) N2a (AID 665).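 Further: compound exposure lasted 16 h at 37 °C before readout.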 The conditions noted are these: N2a cells, luminescence, normalized: DMSO 0%, 10 µM staurosporine 100%; series mostly up to 92.2 µM. Put shortly: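 Caspase-3/7 activation measured as luminescence from Caspase-Glo reagent (1 h, room temperature) after 16 h compound exposure of mouse N2a cells. AC50 values from Hill-equation concentration-response, scaled between DMSO and 10 uM staurosporine.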

Experiment [5] can be described thus: Cellular Toxicity (caspase-3) Renal Proximal Tubule (AID 667).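 Further: cells exposed to compound for 16 hours at 37 °C before detection.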 The conditions noted are these: renal proximal tubule cells; series mostly up to 91.7 µM. Put shortly: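 Primary rat proximal tubule cells, 1000/well, 5 h plating at 37 °C, then compound 16 h at 37 °C. Caspase-Glo 3/7 reagent, 1 h RT, luminescence. Normalized to DMSO (basal) and 10 uM staurosporine (100%); Hill-fit AC50.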

The target of experiment [6] is Cytochrome P450 3A4 (Homo sapiens) (UniProt P08684). The experiment in a line: qHTS Assay for Inhibitors and Substrates of Cytochrome P450 3A4 (AID 884). Further: nearly all actives have a fitted effect of over 50% in size. Further: potency means the concentration at half of the fitted maximal effect. The note with it: recombinant CYP3A4, Luciferin-PPXE luminescence; series mostly up to 57.1 µM. The method in brief:
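Luminescent readout of luciferin produced by CYP3A4 (20 nM) dealkylation of Luciferin-PPXE, 25 uM (its KM). NADPH-driven reaction ran 60 min at RT after 10 min compound preincubation; data scaled to 57 uM ketoconazole as 100% inhibition.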

Experiment [7] in a line: MultiTox-Fluor Cytotoxicity Assay - LYMP1-001 - Dead Cells (AID 946).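 Further: 0% = DMSO and 100% = tetraoctylammonium bromide.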 The conditions noted are these: LYMP1-001 lymphoblastoid cells, dead-cell protease fluorescence; series mostly up to 92.2 µM. The method in brief:
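AC50 from Hill fit of concentration-response; data normalized to DMSO (basal) and 15 uM tetraoctylammonium bromide (100%). LYMP1-001 lymphoblastoid cells, 2500/well, 16 hr compound at 37 C; dead-cell protease fluorescence, Ex/Em 485/520.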

Experiment [8] is described as follows: Cell Viability - LYMP1-002 - Assay at 16 hr (AID 948).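 Further: 0% = DMSO alone and full effect = 92 µM tetraoctylammonium bromide.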 The note with it: LYMP1-002 lymphoblastoid cell viability; series mostly up to 92.2 µM. Put shortly: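 Human lymphoblastoid cells (LYMP1-002), 2500/well, were preincubated 5 hr at 37 C, then exposed to compounds for 16 hr at 37 C in complete medium. Cellular ATP was read by CellTiter-Glo luminescence after 30 min at room temperature; AC50 from Hill fits.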

Experiment [9] is described as follows: MultiTox-Fluor Cytotoxicity Assay - LYMP1-003 - Dead Cells (AID 961).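 Further: 0% = DMSO and 100% = tetraoctylammonium bromide; nearly all actives have a fitted effect of over 70% in size.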 The conditions noted are these: LYMP1-003 lymphoblastoid cells, dead-cell protease fluorescence; series mostly up to 92.2 µM. The method in brief:
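Human lymphoblastoid LYMP1-003 cells (2500/well) were treated with compounds for 16 hr at 37 C in complete medium. Dead-cell protease release was read by bis-AAF-R110 fluorescence (Ex/Em 485/520). AC50 came from Hill fits, normalized to DMSO and 15 uM tetraoctylammonium bromide.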

Experiment [10] is described as follows: Cell Viability - LYMP1-003 - Assay at 24 hr (AID 963).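 Further: plate controls were DMSO only for no effect and tetraoctylammonium bromide positive control for full effect.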 The conditions noted are these: LYMP1-003 lymphoblastoid cell viability; series mostly up to 92.2 µM. The method in brief:
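Concentration-response qHTS: ATP loss measured by CellTiter-Glo luminescence after 24 h compound exposure at 37 C. Cells were LYMP1-003 human lymphoblastoid, 2500 per well. AC50 derived via standard Hill equation modeling.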

Experiment [11] is described as follows: Cell Viability - LYMP2-003 (AID 965).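 Further: cells exposed to compounds for 24 h before reading; 0% = DMSO only and full effect = 92 µM tetraoctylammonium bromide; nearly all actives have a fitted effect of over 50% in size.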 The conditions noted are these: LYMP2-003 lymphoblastoid cell viability; series mostly up to 92.2 µM. The method in brief: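 Human lymphoblastoid cells (2500/well) were pre-incubated 5 hr at 37 C, then exposed to compounds over a concentration range for 24 hr at 37 C. Intracellular ATP was read by CellTiter-Glo luminescence; AC50 came from Hill-equation fits.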

Experiment [12] in a line: Cell Viability - LYMP2-015 (AID 971). Further: nearly all actives have a fitted effect of over 55% in size. Further: potency means the concentration at half of the fitted maximal effect. The note with it: LYMP2-015 lymphoblastoid cell viability; series mostly up to 92.2 µM. Put shortly: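 Cytotoxicity readout: decrease in intracellular ATP (CellTiter-Glo luminescence) in 2500 LYMP2-015 lymphoblastoid cells/well after 24 h compound exposure at 37 C. Concentration-response data fitted with the standard Hill equation to give AC50.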

Experiment [13] in a line: Cell Viability - LYMP1-002 - Assay at 24 hr (AID 993). Further: on the % scale 0 is the no-effect control and ±100 the full control effect. The conditions noted are these: LYMP1-002 lymphoblastoid cells viability; series mostly up to 92.2 µM. The method in brief: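 qHTS cytotoxicity at 24 h: CellTiter-Glo ATP luminescence in lymphoblastoid line LYMP1-002 incubated with compound at 37 °C. Concentration-response modeled with the Hill equation for AC50; tetraoctylammonium bromide served as positive control.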

Experiment [14] is described as follows: Cell Viability - LYMP1-002 - Assay at 40 hr (AID 994).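 Further: 0% = DMSO only and full inhibition = 92 µM tetraoctylammonium bromide; nearly all actives have a fitted effect of over 60% in size.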 The note with it: LYMP1-002 lymphoblastoid cell viability; series mostly up to 92.2 µM. The method in brief:
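Cytotoxicity was read as loss of cellular ATP (CellTiter-Glo luminescence) after 40 hr compound exposure at 37 C of 2500 LYMP1-002 lymphoblastoid cells per well. Concentration-response data were fitted with the standard Hill equation to give AC50.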

The target of experiment [15] is Peroxisome proliferator-activated receptor alpha (Homo sapiens) (UniProt Q07869). The experiment in a line: qHTS assay for small molecule agonists of the peroxisome proliferator-activated receptor alpha (PPARalpha) signaling pathway (AID 651778). Further: % of control where 0% means no effect. The note with it: PathHunter PPARalpha complementation, chemiluminescence, 6 h; stronger effect = higher value. The method in brief: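 Chemiluminescence from complemented enzyme reported PPARalpha activation in cells after 6 hr of compound treatment at 37 C. The detection reagent was incubated for 60 min at room temperature, and compounds were scored as agonists.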
Chain of Peroxisome proliferator-activated receptor alpha (Homo sapiens) (Q07869 whole entry, looked up): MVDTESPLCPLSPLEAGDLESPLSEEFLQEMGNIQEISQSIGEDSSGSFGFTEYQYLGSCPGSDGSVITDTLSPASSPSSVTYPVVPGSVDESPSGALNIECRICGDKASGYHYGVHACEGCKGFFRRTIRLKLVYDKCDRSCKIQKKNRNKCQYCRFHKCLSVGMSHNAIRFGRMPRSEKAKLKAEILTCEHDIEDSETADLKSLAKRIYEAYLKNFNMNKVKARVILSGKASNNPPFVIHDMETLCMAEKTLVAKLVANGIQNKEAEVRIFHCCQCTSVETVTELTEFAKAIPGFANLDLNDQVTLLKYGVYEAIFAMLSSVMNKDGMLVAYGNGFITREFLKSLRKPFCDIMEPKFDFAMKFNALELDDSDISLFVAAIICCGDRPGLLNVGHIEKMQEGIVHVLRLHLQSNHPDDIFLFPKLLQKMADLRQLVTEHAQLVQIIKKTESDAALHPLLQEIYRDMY

Experiment [16] in a line: qHTS assay for cell viability of the p53RE-bla HCT-116 cell line (AID 743292). Further: on the % scale 0 is the no-effect control and ±100 the full control effect; nearly all actives have a fitted effect of over 55% in size. The note with it: p53RE-bla HCT-116 viability, ATP luminescence, 16 h; series mostly up to 95 µM. Put shortly:
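Intracellular ATP of p53RE-bla HCT-116 cells measured by luciferase luminescence following 16 h compound incubation at 37 C; DMSO-only wells served as vehicle controls.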

The target in experiment [17] is Nuclear receptor subfamily 1 group I member 2 (Rattus norvegicus) (UniProt Q9R1A7). Put plainly: qHTS assay for small molecule activators of the rat pregnane X receptor (rPXR) signaling pathway (AID 651751; call rule not given here; further: 0% is about no effect). The conditions noted are these: rPXR reporter cells, luciferase (One-Glo), 24 h.
Chain of Nuclear receptor subfamily 1 group I member 2 (Rattus norvegicus) (Q9R1A7 whole entry, looked up): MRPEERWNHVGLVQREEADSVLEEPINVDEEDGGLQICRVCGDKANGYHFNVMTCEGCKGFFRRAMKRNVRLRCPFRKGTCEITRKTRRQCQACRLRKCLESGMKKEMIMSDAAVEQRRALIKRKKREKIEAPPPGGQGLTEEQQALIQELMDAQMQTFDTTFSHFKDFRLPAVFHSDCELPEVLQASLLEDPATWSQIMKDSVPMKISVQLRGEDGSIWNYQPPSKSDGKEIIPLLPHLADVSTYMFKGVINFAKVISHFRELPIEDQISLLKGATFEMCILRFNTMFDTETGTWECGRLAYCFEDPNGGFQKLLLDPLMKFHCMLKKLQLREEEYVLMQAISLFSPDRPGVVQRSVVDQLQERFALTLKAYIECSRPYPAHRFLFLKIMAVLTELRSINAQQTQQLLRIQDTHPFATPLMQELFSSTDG
Experiment [18] in a line: Cellular Toxicity (caspase-3) Jurkat (AID 655).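 Further: cells exposed to compound for 16 h at 37 °C before reading.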 The note with it: Jurkat caspase-3 activation, luminescence; caspase-3 activation: at 92.2 µM (top of the series), DMSO = 0%, tamoxifen = 100%. The method in brief:
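Jurkat cells (5000/well) in complete medium were treated with compounds for 16 hr at 37 °C, then Caspase-Glo 3/7 luminescence was read after 20 min at room temperature. Data normalized to DMSO (basal) and 100 uM tamoxifen (100%); AC50 from Hill fit.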

A short description of experiment [19]: Cellular Toxicity (caspase-3) BJ (AID 658). The note with it: BJ fibroblasts, luminescence, normalized: DMSO 0%, staurosporine 100%; series mostly up to 91.7 µM. Put shortly:
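Caspase-Glo 3/7 luminescence, read 1 hr after reagent at room temperature, in normal BJ fibroblasts exposed 16 hours at 37 °C. AC50 values from Hill-equation concentration-response, scaled between DMSO basal and 10 uM staurosporine as 100%.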

Experiment [20] in a line: qHTS assay for cell viability of HEK293 cells (AID 743288). Further: on the % scale 0 is the no-effect control and ±100 the full control effect; nearly all actives have a fitted effect of over 50% in size. The conditions noted are these: ATP luminescence (CellTiter-Glo), 18 h, stronger effect = lower value. The method in brief:
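After 18 h compound exposure at 37 C, parental HEK293 cells (2,000/well) are lysed with CellTiter-Glo and luminescence is read following 30 min at room temperature.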

Structures are written as SMILES. Several values for one entry are separate records, joined by “and”; a condition that tells them apart may be missing. Equal entries are not always repeated. Values without a mark were called inactive. Records with an inconclusive call do not appear. Activity calls are given as the source filed them. Unless noted, the call rests on the fitted dose curve; in most records, active means well fitted curve in the direction sought with a large enough effect; inconclusive means small, poorly fitted or top-dose-only effect, or another doubt; inactive means no such curve, though single readings can be large; an effect the other way counts as inactive or inconclusive.

Chain of Cytochrome P450 3A4 (Homo sapiens) (P08684 whole entry, looked up): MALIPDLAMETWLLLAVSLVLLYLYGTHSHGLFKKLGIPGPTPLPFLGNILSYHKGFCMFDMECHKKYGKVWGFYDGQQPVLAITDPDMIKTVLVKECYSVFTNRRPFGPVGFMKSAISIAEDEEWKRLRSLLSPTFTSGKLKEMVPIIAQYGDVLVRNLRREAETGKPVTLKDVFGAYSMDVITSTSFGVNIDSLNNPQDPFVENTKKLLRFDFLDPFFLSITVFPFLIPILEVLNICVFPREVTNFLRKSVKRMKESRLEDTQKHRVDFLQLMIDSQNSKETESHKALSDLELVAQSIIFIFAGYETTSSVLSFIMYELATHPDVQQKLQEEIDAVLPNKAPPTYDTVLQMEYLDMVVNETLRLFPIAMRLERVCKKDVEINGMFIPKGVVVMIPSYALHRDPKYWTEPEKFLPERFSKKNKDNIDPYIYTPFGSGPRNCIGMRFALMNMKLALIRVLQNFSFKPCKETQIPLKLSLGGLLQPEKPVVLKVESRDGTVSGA

On to `BrCC(Br)(Br)Br`, for which the Potency is > 92 µM in experiment [1] and 15.8 µM (active) in experiment [12]. Further, the compound was classed as inactive in [2], in [3], in experiment [4], in experiment [5], in experiment [7] and in experiment [8]. For the same compound, the outcome in [10] was inactive. Further, the Potency entry in experiment [6], in experiment [9], in experiment [11], in experiment [13], in experiment [14] and in experiment [16] was “inactive” in each case. The values for the max response in [15] and in experiment [17] were -5.78% and -4.89%, respectively.

Turning to `COP(=S)(OC)SCn1nnc2ccccc2c1=O`, the compound was classed as inactive in [2], in experiment [3], in experiment [19], in experiment [4], in experiment [5] and in experiment [7]. The outcome in experiment [8] and in experiment [10] was inactive. Further, the caspase-3 activation in experiment [18] was -1.97%. Further, the Potency in [6] was 7.94 µM (active). The Potency entry in [11], in experiment [12], in experiment [13], in experiment [14] and in experiment [16] was “inactive” in each case. Moreover, the max response is -5.24% and -2.4% in experiment [15]; -22% in experiment [20]; 0.903% and 4.17% in experiment [17].

Turning to `CN(C)c1ccc(N(C)C)cc1`, the Potency in [1] was > 92 µM. For the same compound, the compound was classed as inactive in experiment [2], in experiment [3], in experiment [19], in [4], in experiment [5] and in [7]. The call in experiment [8] and in experiment [10] was inactive. Also, the caspase-3 activation in [18] is 1.91%. The Potency result in experiment [6], in experiment [9], in experiment [13], in [14] and in experiment [16] was “inactive” each time. The max response in [15] was -4.1%; in experiment [20] it was -3.92%.

In the case of `CC[N+](=O)[O-]`, the Potency in experiment [1] was > 92 µM. In addition, the result in [2], in experiment [3], in [19], in experiment [4], in [5] and in [7] was inactive. The result in [8] and in experiment [10] was inactive. The caspase-3 activation in experiment [18] is 1.63%. Moreover, the Potency result in experiment [6], in experiment [9], in [11], in experiment [12], in experiment [13] and in experiment [14] was “inactive” in each case. Also, in experiment [16], the Potency entry was “inactive”. For the same compound, the max response was 1.55% in [15], 0.073% in [20] and -6.68% in [17].

Consider `Oc1cc(Cl)cc(Cl)c1`, for which, in experiment [1], the Potency was > 92 µM. In addition, the call in experiment [2], in experiment [3], in experiment [19], in experiment [4], in experiment [5] and in experiment [7] was inactive. The outcome in experiment [8] and in [10] was inactive. Moreover, the caspase-3 activation in experiment [18] was -0.202%. The Potency entry in [6], in experiment [9], in experiment [11], in experiment [12], in experiment [13] and in experiment [14] was “inactive” in each case. Besides, the Potency entry in experiment [16] was “inactive”. Also, the max response in [15] is 5.88%; in experiment [20] it was 3.49%; in [17], 0.776%.
